# The supplement of paper PMC3150612
# ± gives the standard deviation of the averaged measurements.
# Experiments:
# Drosophila melanogaster [1] = test: olfactory response index (dipstick assay) (fraction of flies (RI; 1 aversion, 0.5 indifferent, 0 attraction)); higher = stronger aversion to the odorant; conditions: odorant concentration: 1% v/v, male
# Drosophila melanogaster [2] = test: as above; conditions: odorant concentration: 1% v/v, female
# [3] = genotype (tubulin-GAL4 x UAS-RNAi line; control = progenitor): A5
# [4] = genotype (tubulin-GAL4 x UAS-RNAi line; control = progenitor): control
# [5] = genotype (tubulin-GAL4 x UAS-RNAi line; control = progenitor): obp 18a
# [6] = genotype (tubulin-GAL4 x UAS-RNAi line; control = progenitor): obp 22a
# [7] = genotype (tubulin-GAL4 x UAS-RNAi line; control = progenitor): obp 28a
# [8] = genotype (tubulin-GAL4 x UAS-RNAi line; control = progenitor): obp 56a
# [9] = genotype (tubulin-GAL4 x UAS-RNAi line; control = progenitor): obp 56c
# [10] = genotype (tubulin-GAL4 x UAS-RNAi line; control = progenitor): obp 56f
# [11] = genotype (tubulin-GAL4 x UAS-RNAi line; control = progenitor): obp 57a
# [12] = genotype (tubulin-GAL4 x UAS-RNAi line; control = progenitor): obp 57b
# [13] = genotype (tubulin-GAL4 x UAS-RNAi line; control = progenitor): obp 58c
# [14] = genotype (tubulin-GAL4 x UAS-RNAi line; control = progenitor): obp 59a
# [15] = genotype (tubulin-GAL4 x UAS-RNAi line; control = progenitor): obp 83a
# [16] = genotype (tubulin-GAL4 x UAS-RNAi line; control = progenitor): obp 83c
# [17] = genotype (tubulin-GAL4 x UAS-RNAi line; control = progenitor): obp 93a
# [18] = genotype (tubulin-GAL4 x UAS-RNAi line; control = progenitor): obp 99b
# [19] = genotype (tubulin-GAL4 x UAS-RNAi line; control = progenitor): obp 56h
smiles,measurement,setting,value
O=Cc1ccccc1 [benzaldehyde],olfactory response index,Drosophila melanogaster [1]; [3],0.725 ± 0.049
same,olfactory response index,Drosophila melanogaster [1]; [4],0.83 ± 0.13
same,olfactory response index,Drosophila melanogaster [1]; [5],0.53 ± 0.1
same,olfactory response index,Drosophila melanogaster [1]; [6],0.467 ± 0.074
same,olfactory response index,Drosophila melanogaster [1]; [7],0.621 ± 0.14
same,olfactory response index,Drosophila melanogaster [1]; [8],0.418 ± 0.068
same,olfactory response index,Drosophila melanogaster [1]; [9],0.522 ± 0.14
same,olfactory response index,Drosophila melanogaster [1]; [10],0.656 ± 0.11
same,olfactory response index,Drosophila melanogaster [1]; [11],0.547 ± 0.17
same,olfactory response index,Drosophila melanogaster [1]; [12],0.636 ± 0.024
same,olfactory response index,Drosophila melanogaster [1]; [13],0.702 ± 0.035
same,olfactory response index,Drosophila melanogaster [1]; [14],0.739 ± 0.0092
same,olfactory response index,Drosophila melanogaster [1]; [15],0.591 ± 0.15
same,olfactory response index,Drosophila melanogaster [1]; [16],0.557 ± 0.023
same,olfactory response index,Drosophila melanogaster [1]; [17],0.537 ± 0.042
same,olfactory response index,Drosophila melanogaster [1]; [18],0.299 ± 0.13
same,olfactory response index,Drosophila melanogaster [1]; [19],0.555 ± 0.12
same,olfactory response index,Drosophila melanogaster [2]; [3],0.8108 ± 0.005
same,olfactory response index,Drosophila melanogaster [2]; [4],0.694 ± 0.053
same,olfactory response index,Drosophila melanogaster [2]; [5],0.534 ± 0.029
same,olfactory response index,Drosophila melanogaster [2]; [6],0.708 ± 0.24
same,olfactory response index,Drosophila melanogaster [2]; [7],0.757 ± 0.076
same,olfactory response index,Drosophila melanogaster [2]; [8],0.683 ± 0.17
same,olfactory response index,Drosophila melanogaster [2]; [9],0.645 ± 0.031
same,olfactory response index,Drosophila melanogaster [2]; [10],0.75 ± 0.058
same,olfactory response index,Drosophila melanogaster [2]; [11],0.839 ± 0.059
same,olfactory response index,Drosophila melanogaster [2]; [12],0.748 ± 0.087
same,olfactory response index,Drosophila melanogaster [2]; genotype (tubulin-GAL4 x UAS-RNAi line; control = progenitor): obp 58b,0.753 ± 0.048
same,olfactory response index,Drosophila melanogaster [2]; [13],0.795 ± 0.051
same,olfactory response index,Drosophila melanogaster [2]; [14],0.863 ± 0.051
same,olfactory response index,Drosophila melanogaster [2]; [15],0.663 ± 0.16
same,olfactory response index,Drosophila melanogaster [2]; [16],0.797 ± 0.16
same,olfactory response index,Drosophila melanogaster [2]; [17],0.738 ± 0.11
same,olfactory response index,Drosophila melanogaster [2]; [18],0.379 ± 0.16
same,olfactory response index,Drosophila melanogaster [2]; [19],0.726 ± 0.091
